# Screening results: PubChem, The Scripps Research Institute Molecular Screening Center
# Rows were chosen to be rich in hits. Some 2% of all compounds tested hit in one or more screens of this group.
# GSTO1 counter: counter-screen for RBBP9 inhibitors: inhibitors of human GSTO1. P78417. recombinant GSTO1, activity-based probe fluorescence polarization. inhibition, % at 5.96 µM. actives 1.1% (n = 300,000);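 active = inhibition above the campaign mean inhibition plus 3 SD, cut at about 35% in these data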;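 note: 0% = GSTO1-1 with DMSO and 100% = wells lacking GSTO1-1 enzyme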
# Target sequence (P78417 whole entry, looked up): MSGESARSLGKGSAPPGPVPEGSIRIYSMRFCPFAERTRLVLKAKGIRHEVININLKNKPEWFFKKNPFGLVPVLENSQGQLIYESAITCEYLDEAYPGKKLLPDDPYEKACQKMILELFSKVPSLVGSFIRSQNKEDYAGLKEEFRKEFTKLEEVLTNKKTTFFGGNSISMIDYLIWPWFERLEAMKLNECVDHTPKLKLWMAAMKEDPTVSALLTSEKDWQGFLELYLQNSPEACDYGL
# Fam108B inh: blocks mouse Fam108B hydrolase in RBBP9 counter-screen; recombinant Fam108B, FP-Rh probe fluorescence polarization; inhibition, % at 9.51 µM; actives 0.33% (n = 300,000); AID 1947;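 active = inhibition above the screen mean inhibition plus 3 SD, computed separately per campaign, cut at about 18% in these data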;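 note: inhibitors lower polarization as less probe binds the enzyme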
# LYPLA2 inh: LYPLA2 (human) inhibition in PME1 counter-screen. O95372. recombinant LYPLA2, FP-Rh probe fluorescence polarization. inhibition, % at 5.9 µM. actives 0.38% (n = 320,000). AID 2177;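 active = inhibition above the screen-wide mean plus 3 SD, limit set per campaign, cut at about 26% in these data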;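 note: 0% = LYPLA2 with DMSO and 100% = wells lacking LYPLA2 enzyme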
# Target sequence (O95372 whole entry, looked up): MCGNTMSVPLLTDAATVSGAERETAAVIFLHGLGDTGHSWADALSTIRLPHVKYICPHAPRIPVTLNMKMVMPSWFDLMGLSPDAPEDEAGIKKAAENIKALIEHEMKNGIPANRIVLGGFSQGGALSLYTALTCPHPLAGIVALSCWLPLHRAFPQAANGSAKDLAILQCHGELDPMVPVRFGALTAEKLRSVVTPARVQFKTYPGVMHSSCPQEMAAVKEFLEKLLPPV
# PREPL inhibitor: human PREPL enzyme inhibition; recombinant PREPL, fluorescence polarization activity-based probe; inhibition, % at 5.96 µM; actives 0.68% (n = 320,000); in the data active = inhibition above about 43%;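 note: 0% = enzyme with DMSO and 100% = wells lacking enzyme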
# LYPLA1 inh: LYPLA1 (human) inhibition in PME1 counter-screen; inhibition, % at 5.9 µM; O75608; actives 0.16% (n = 320,000); AID 2174; recombinant LYPLA1, FP-Rh probe fluorescence polarization;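 active = inhibition above the mean of all tested compounds plus 3 SD, set per campaign, cut at about 14% in these data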;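 note: inhibitors block serine hydrolase probe labeling of LYPLA1 so polarization falls; 0% = enzyme with DMSO and 100% = wells lacking LYPLA1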
# PME-1 primary: blocks human protein phosphatase methylesterase 1; Q9Y570; AID 2130; actives 0.53% (n = 320,000); recombinant PME-1, FP-Rh probe fluorescence polarization; inhibition, % at 5.9 µM;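 active = inhibition above the campaign mean of all compounds plus 3 SD, cut at about 26% in these data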;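 note: competitive labeling of PME-1 active site by serine hydrolase directed probe; 0% = PME-1 with DMSO and 100% = wells lacking PME-1 enzyme; inhibitors block probe labeling so polarization falls and inhibition rises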
# An asterisk follows results filed as active; · = no result given.
SMILES,GSTO1 counter,Fam108B inh,LYPLA2 inh,PREPL inhibitor,LYPLA1 inh,PME-1 primary
Cn1nnnc1SCC(=O)Nc1cc(S(=O)(=O)N2CCCCC2)ccc1Cl,·,·,·,14.3,·,·
O=C(CSc1nnc(SCc2ccccc2Cl)s1)N/N=C/c1c[nH]c2ccccc12,3.6,13.1,25.8,6.6,-9.2,35.6*
CC1=Nc2ccccc2/C1=C/c1sc(=N)n(-c2nccs2)c1O,10.0,12.7,0.0,3.6,4.3,39.2*
O=C(N/N=C/c1sc2ccccc2c1O)c1cccc2ccccc12,42.4*,3.0,2.0,9.8,-2.2,9.9
CN(Cc1ccc(Cl)cc1)C(=O)CCl,86.4*,-2.5,3.2,-4.9,-1.1,-3.0
CC1=NN(c2ccc(Cl)cc2)C(=O)C1,36.1*,2.0,-4.0,-1.9,-1.8,7.7
CCn1c(=O)c(C(=O)CN(C)Cc2cccc(OC)c2OC)c(N)n(Cc2ccccc2)c1=O,-1.2,8.1,-3.9,9.2,0.8,-1.6
CCOC(=O)c1sc(NC(=O)c2ccc(Cl)s2)cc1C,1.8,-0.6,0.3,9.2,-0.7,-6.5
COc1cccc(CSc2nc3ccncc3[nH]2)c1,7.2,2.4,1.7,-5.8,0.4,-3.2
CC1=CC(C)(C)Nc2ccc(OC(=O)CN3C(=O)c4ccccc4C3=O)cc21,55.8*,-0.4,-4.4,8.9,-1.2,5.9
C=C(C)Cn1c(N2CCN(c3ccc(OC)cc3)CC2)nc2c1c(=O)n(C)c(=O)n2C,1.0,1.2,1.7,41.8,0.8,4.5
Cc1c(N2C(=O)c3ccc4c5c(ccc(c35)C2=O)CC4)c(=O)n(-c2ccccc2)n1C,35.6*,9.4,1.3,2.6,-2.9,4.7
O=C(NCCCN1CCOCC1)c1coc2ccccc2c1=O,35.2*,5.6,-4.0,1.5,-3.7,0.5
CCOC(=O)c1c(C)[nH]c(C2=NNC(=NC3CC3)SC2)c1C,11.0,4.3,5.7,4.0,-1.0,-0.1
Cc1ccc(/C=C(\CCC(=O)O)c2nc3ccccc3s2)cc1[N+](=O)[O-],-9.4,0.5,-5.5,14.9,-3.8,10.8
CN(CCO)CCC(=O)NC1(C)CS(=O)(=O)CC1S(=O)(=O)O (centres undefined),16.0,-2.8,6.4,1.9,0.8,6.7
CCCCOc1ccc(C(=O)NCC(=O)NNC(=O)c2ccco2)cc1,·,·,·,14.6,·,·
Cc1nc2ccc(NC(=O)[C@H](C)N3C(=O)C4CC=CCC4C3=O)cc2s1 (some centres undefined),·,·,·,10.6,·,·
CCc1nc2sc3c(c2c(=O)n1NC(=O)CCl)CCCC3,58.4*,2.0,9.6,-0.1,5.6,4.5
CCCCSc1cc(C)nc(N)n1,-2.0,1.8,6.6,16.3,-0.6,-6.2
CCC(CO)Oc1cc(NCc2ccc(C)cc2)c2ncn(C(C)C)c2c1 (centres undefined),·,·,·,39.5,·,·
O=C(N/N=C/c1c[nH]c2ccccc12)c1ccc([N+](=O)[O-])cc1Cl,10.4,14.7,6.5,20.1,2.2,26.4*
CCc1cc(C(=O)N=Nc2c(O)[nH]c3ccc([N+](=O)[O-])cc23)c2ccccc2n1,43.3*,9.2,-8.1,15.4,-12.4,-1.0
CSCCC(NC(=O)COc1ccccc1)C(=O)N(C)Cc1cccc(F)c1 (centres undefined),·,·,-0.8,3.6,-0.7,-1.9
CC(=O)Nc1ccc(S(=O)(=O)NCCSCc2ccccc2Cl)cc1,53.9*,-1.3,-1.5,-22.9,-4.2,1.9
SMILES,GSTO1 counter,Fam108B inh,LYPLA2 inh,PREPL inhibitor,LYPLA1 inh,PME-1 primary
C/C(CC(=O)Nc1ccc(F)cc1)=N\NC(=O)COc1ccccc1,-6.9,-7.0,4.9,3.3,2.6,-0.3
Cc1cc(C)c2[nH]c(O)c(N=NC3=NC(=O)CS3)c2c1,21.2,4.9,-1.6,12.9,2.5,28.2*
O=C(c1ccc2c(c1)OCO2)N1CCCC(c2ccccc2)C1 (centres undefined),6.3,3.8,2.5,2.1,1.1,33.0*
CCOC(=O)N1CC=C2C(C#N)=C(N)C(C#N)(C#N)[C@H](c3ccc(OC(C)C)c(OCC)c3)[C@H]2C1,1.8,0.5,4.7,8.4,-0.2,41.4*
Cc1cc(C)n(C(=O)c2ccc(NC(=O)CC(C)C)cc2)n1,3.3,-2.0,1.4,14.7,3.1,11.1
CC(=O)c1ccc(OC(C)C)c(Cc2c(O)nc(N)[nH]c2=O)c1,1.0,1.9,-0.7,0.4,-3.2,-3.0
CCOC(=O)N1CC=C2C(C#N)=C(N)C(C#N)(C#N)[C@H](c3ccccc3OCC)[C@H]2C1,-3.3,-1.0,0.5,3.9,0.0,27.1*
O=C(COC(=O)c1ccc([N+](=O)[O-])s1)NC(c1ccccc1)c1ccccc1,37.3*,10.4,1.1,20.4,1.2,10.2
CN(C)c1ccc(C(=O)Nc2nnc(-c3ccc(Cl)cc3)o2)cc1,35.7*,-1.0,0.9,7.8,4.9,5.3
COc1cc(/C=C2\N=C3CCCCCN3C2=O)ccc1O,1.1,0.4,6.1,17.4,0.7,3.9
Cc1ccc(C(=O)Cn2cnc3ccccc3c2=O)cc1,2.5,-5.6,24.0,4.0,-3.5,-1.4
O=C(CSc1nc(=O)n2ccccc2n1)NCc1ccccc1,2.2,2.3,4.0,4.4,-0.2,0.1
CCOC(=O)c1sc2nc(C)nc(SC(C)C(=O)NC3CC3)c2c1C (centres undefined),·,·,-6.5,-2.9,-7.5,-5.3
CCOC(=O)CCN(Cc1cccs1)S(=O)(=O)c1ccc(F)cc1,37.5*,5.8,4.7,2.9,0.6,2.5
O=C(Cn1cnc2ccccc2c1=O)c1cccs1,9.4,-2.3,8.4,-2.6,0.8,-2.4
Cn1ncc([N+](=O)[O-])c1C(=O)Nc1ccc(-c2nc3ccccc3o2)cc1,4.2,2.9,8.3,0.3,-3.2,-4.2
Cn1c(=NC(=O)c2ccco2)sc2ccccc21,36.2*,1.7,6.1,-0.7,3.4,-5.6
Cc1ccc(C(C[N+](=O)[O-])c2c(C)[nH]n(-c3ccccc3)c2=O)cc1 (centres undefined),75.6*,5.0,-3.9,1.2,-3.1,2.3
Cc1cc(C)c(NC(=O)CCN2C(=O)c3ccccc3S2(=O)=O)c(C)c1,8.0,3.1,1.9,7.0,-1.2,0.4
O=C(O)c1nn(CC(=O)N2CCN(S(=O)(=O)c3ccc(Cl)cc3)CC2)c(=O)c2ccccc12,13.4,0.8,9.1,11.3,3.7,15.7
Cc1ccc2[nH]cc(C(=O)CCl)c2c1,93.2*,-4.4,-8.3,2.9,-5.4,3.2
